# Shown are actives, neighbours in structure and some others; about 2.9% of the full set was active somewhere.
# pPAFAH FP inh: pPAFAH enzyme inhibitors, primary screen, biochemical, fluorescence polarization, human | Platelet-activating factor acetylhydrolase (Homo sapiens), Q13093 | recombinant pPAFAH, FP-rhodamine probe fluorescence polarization | inhibition, % at 3.39 µM | 1.5% of 330,000 active | AID 463082, 2010;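 active means inhibition above the mean inhibition across the screen plus 3 SD, cut at about 25% in these data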;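 further: inhibitors block binding of the rhodamine activity-based probe so polarization drops; 0% = enzyme with DMSO and 100% = wells lacking pPAFAH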
# EBNA-1 inhibitor: EBNA-1 DNA-binding inhibitors, primary screen, biochemical, fluorescence polarization; inhibition, % at 14.8 µM; AID 1950, 2009; 0.34% of 300,000 active; in the data active means inhibition above about 28%
# PAFAH1B3 FP inh: PAFAH1B3 enzyme inhibitors, primary screen, biochemical, fluorescence polarization, human; Platelet-activating factor acetylhydrolase IB subunit alpha1 (Homo sapiens), Q15102; inhibition, % at 3.39 µM; recombinant PAFAH1B3, FP-rhodamine probe; 0.28% of 340,000 active;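 active means inhibition above the screen-wide average of all tested compounds plus 3 SD, cut at about 25% in these data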;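 further: 0% = enzyme with DMSO only and 100% = wells lacking PAFAH1B3 protein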
# Target sequence (Q15102 whole entry, looked up): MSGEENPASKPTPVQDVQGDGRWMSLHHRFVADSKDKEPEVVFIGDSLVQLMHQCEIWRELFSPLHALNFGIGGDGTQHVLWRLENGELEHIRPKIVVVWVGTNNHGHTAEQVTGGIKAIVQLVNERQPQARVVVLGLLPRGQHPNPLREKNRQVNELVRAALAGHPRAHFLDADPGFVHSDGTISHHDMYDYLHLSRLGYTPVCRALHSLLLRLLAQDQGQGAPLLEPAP
# PAFAH2 inh: PAFAH2 enzyme inhibitors, primary screen, biochemical, fluorescence polarization, human. Platelet-activating factor acetylhydrolase 2, cytoplasmic (Homo sapiens), Q99487. 0.99% of 340,000 active. inhibition, % at 3.39 µM. recombinant PAFAH2, FP-rhodamine activity probe. AID 492956, 2010;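 active means inhibition above the mean over all tested compounds plus 3 SD, cut at about 30% in these data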;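 further: inhibitors block probe labeling of enzyme so polarization drops; 0% = enzyme with DMSO and 100% = wells lacking PAFAH2 protein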
# PAFAH1B2 inh: PAFAH1B2 enzyme inhibitors, primary screen, biochemical, fluorescence polarization, human; recombinant PAFAH1B2, FP-rhodamine activity probe; inhibition, % at 3.39 µM; 1.2% of 340,000 active; AID 492953, 2010;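 active means inhibition above the mean of all tested compounds plus 3 SD, cut at about 24% in these data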;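 further: 0% = enzyme with DMSO and 100% = wells lacking PAFAH1B2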
# ZTA DNA inh: ZTA (EBV) inhibition in EBNA-1 counter-screen. inhibition, % at 11 µM. AID 2234. ZTA-DNA binding, fluorescence polarization. 0.15% of 320,000 active; in the data active means inhibition above about 33%
# Target sequence (P03206 whole entry, looked up): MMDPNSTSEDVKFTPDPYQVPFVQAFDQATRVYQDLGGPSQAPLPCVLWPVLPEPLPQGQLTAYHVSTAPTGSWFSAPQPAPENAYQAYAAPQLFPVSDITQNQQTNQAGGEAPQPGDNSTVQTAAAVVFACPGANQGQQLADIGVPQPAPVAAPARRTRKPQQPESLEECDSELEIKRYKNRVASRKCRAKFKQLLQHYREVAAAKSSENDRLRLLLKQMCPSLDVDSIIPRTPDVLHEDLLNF
# pPAFAH FP conf: pPAFAH (PLA2G7) enzyme inhibitors, confirmation, biochemical, fluorescence polarization, human. 72% of 2,300 active. AID 463230, 2010. inhibition, % at 3.39 µM. recombinant pPAFAH, FP-Rh probe fluorescence polarization. shares compounds with pPAFAH FP inh;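 active means mean inhibition of the triplicate above the hit cutoff set for the earlier primary screen, cut at about 25% in these data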;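 further: 0% = enzyme with DMSO and 100% = wells lacking pPAFAH enzyme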
# Numbers without * were called inactive; . = not tested or not shown.
SMILES,pPAFAH FP inh,EBNA-1 inhibitor,PAFAH1B3 FP inh,PAFAH2 inh,PAFAH1B2 inh,ZTA DNA inh,pPAFAH FP conf
Nc1nc(-c2ccco2)c(-c2ccco2)s1,37.4*,0.7,11.9,6.7,-1.5,-21.3,10.3
Cc1cc(/C=C2\SC(=S)NC2=O)c(C)[nH]1,45.6*,3.1,12.0,15.0,-0.7,8.2,1.0
CCc1cc(=O)oc2c(CNCc3ccc(OC)cc3OC)c(O)c(Cl)cc12,5.0,8.3,10.5,-1.3,5.1,1.4,.
Cc1ccc(C)c(NC(=O)CSc2nnc(C3CCCCC3)o2)c1,1.0,4.5,1.7,-4.5,1.8,5.1,.
CN(C(=O)COC(=O)c1cncc(Br)c1)C1CCCCC1,2.2,.,2.4,8.9,6.2,.,.
Cc1ccc2nc(C)cc(C(=O)OCC(=O)Nc3cccnc3Cl)c2c1,3.8,-3.6,-2.1,1.1,0.4,-8.4,.
CC(NC(=O)C(Cc1ccccc1)=NO)c1ccccc1 (centres undefined),.,.,7.4,9.9,12.9,.,.
Cn1c(=O)[nH]c(=O)c2c1nc(SCC(O)CCl)n2Cc1ccccc1 (centres undefined),4.4,-6.0,1.3,7.3,0.3,13.9,.
Cc1[nH]c2ccc(C(=O)OCC(=O)NC3(C#N)CCCCC3)cc2c1C,45.4*,-3.6,6.7,85.5*,1.6,-10.2,42.9*
CSc1ccccc1C(=O)N1CCC2(CC1)CC(=O)c1ccccc1O2,6.9,-10.3,6.4,3.1,4.1,-5.0,.
Cc1cc(O)c(C=O)c2c1C(=O)Oc1c(CO)c(O)c3c(c1O2)C(O)OC3=O (centres undefined),89.2*,22.8,32.7*,48.3*,2.9,97.0*,26.6*
CCn1nc2cc(C(=O)NCCc3cccs3)ccc2c1OC,49.7*,1.8,5.9,5.5,1.2,-5.7,1.8
CC1CCC(NC(=O)c2cccc(S(=O)(=O)N3CCN(c4ccccc4)CC3)c2)CC1 (centres undefined),2.5,3.1,9.3,6.5,3.2,4.0,.
COc1ccc(C)cc1NC(=O)NNC(=O)c1cc2ccccc2cc1O,48.4*,-9.3,33.8*,2.6,8.2,0.1,52.0*
CCC(=Nc1ccc(N)cc1)C1=C(O)C(C(=O)OC)C(C)(C)CC1=O (centres undefined),58.0*,1.2,12.3,9.2,-2.0,12.8,0.6
COc1ccc(CS(=O)(=O)c2nc(C)cc(C)c2S(C)(=O)=O)cc1,-0.4,-13.2,11.5,-1.5,-1.4,-6.5,.
Cc1ccc(NS(=O)(=O)c2ccc(NC(=O)CN(c3cc([N+](=O)[O-])ccc3C)S(C)(=O)=O)cc2)c(C)c1,41.8*,0.7,-39.4,-62.3,-23.7,2.2,51.1*
CCc1ccc(C2C(C#N)=C(N)Oc3cc(N)ccc32)cc1 (centres undefined),59.0*,-2.4,4.7,-0.6,-2.3,-18.7,4.2
O=C(CSc1ncccn1)Nc1ccc2c(c1)CCC2,6.2,-0.8,5.6,-5.6,2.8,1.3,.
CC(=O)[C@]1(O)Cc2c(O)c3c(c(O)c2[C@@H](O[C@H]2C[C@H](N)[C@H](O)[C@H](C)O2)C1)C(=O)c1ccccc1C3=O,59.2*,-12.5,.,.,.,25.6,68.6*
CN(C(=O)CSc1nc(O)cc(=O)n1C1CCCC1)c1ccccc1,47.9*,8.6,7.9,-8.9,4.1,10.3,7.8
CCC(C)c1ccc(NC(=O)C/C(C)=N/NC(=O)c2cnccn2)cc1 (centres undefined),1.0,9.0,3.7,2.1,-0.8,15.2,.
Cc1ccc(-n2nc3c(=O)n(CCCC(=O)NCC(C)c4ccccc4)nc(C)c3c2C)cc1 (centres undefined),2.2,2.6,3.2,3.2,4.3,-3.8,.
Cc1ccc(NCc2ccc(C)s2)cc1,6.3,-2.7,.,.,.,-4.7,.
CC1(C)Cc2ccccc2C(=NCC(=O)O)N1,35.5*,2.4,10.1,-5.6,3.1,0.7,2.5
SMILES,pPAFAH FP inh,EBNA-1 inhibitor,PAFAH1B3 FP inh,PAFAH2 inh,PAFAH1B2 inh,ZTA DNA inh,pPAFAH FP conf
O=c1cc(-c2ccc(C3CCCCC3)cc2)[nH][nH]1,35.1*,-2.2,6.2,9.1,15.0,-15.9,5.4
O=C(O)CC(C(=O)O)N1C(=O)/C(=C/C=C/c2ccco2)SC1=S (centres undefined),67.6*,36.5*,8.1,21.5,4.6,91.9*,9.5
C[C@H](CO)N1C[C@H](C)[C@@H](CN(C)S(=O)(=O)c2ccc(F)cc2)Oc2ccc(NS(=O)(=O)c3ccc(F)cc3)cc2C1=O,20.2,.,5.3,12.5,8.6,.,.
COc1ccc(CCn2c(O)cc3nn(-c4nc5ccccc5s4)c(=O)c-3c2C)cc1,56.0*,18.8,15.3,21.1,6.6,8.6,43.8*
COc1cc(CNc2ccc(N3CCCCC3)cc2)ccc1OCC(=O)NC(C)(C)C,18.0,-11.4,0.9,2.3,1.9,6.2,.
CC1=CC2=NC(=O)/C(=C\c3cc(C)n(-c4ccc(F)cc4)c3C)C(=N)N2O1,6.6,17.7,11.7,-10.9,-1.6,0.9,.
CC(C)C(=O)NC(c1cccs1)c1cc([N+](=O)[O-])c2cccnc2c1O (centres undefined),83.6*,-7.7,6.5,-4.5,-5.2,4.3,79.3*
N#CC1=C(N)N2C(=C(C#N)C1c1ccc(Br)cc1)Nc1ccccc12 (centres undefined),63.2*,4.2,.,.,.,-2.1,70.6*
CCOC(=O)c1c(C)[nH]c(C(=O)COC(=O)/C=C/c2ccc(OCC#N)c(OC)c2)c1C,3.7,3.8,5.4,2.3,-3.1,-7.2,.
Cc1ccc(N=C2NC(=O)S/C2=C\c2ccco2)cc1,14.0,6.9,1.4,0.3,3.6,7.7,.
Nc1nc(-c2ccco2)cs1,8.2,-0.8,9.6,-1.0,5.7,-5.6,.
CCSc1nnc(NC(=O)CSc2sc3c(O)cc(=O)[nH]c3c2C#N)s1,39.0*,-6.2,16.7,49.8*,29.5*,14.0,35.2*
COc1ccccc1NC(=O)CSc1sc2c(O)cc(=O)[nH]c2c1C#N,38.8*,-5.1,13.7,16.7,11.1,-10.3,11.5
CCOC(=O)c1ccc(NS(=O)(=O)c2c(N)n(C)c(=O)n(C)c2=O)cc1,-0.5,-3.7,9.3,4.1,2.1,-16.6,.
O=C(O)CSc1ncnc2scc(-c3ccccc3)c12,2.0,3.5,-3.6,4.2,8.0,-4.0,.
COc1ccc(NC(=O)CSc2sc3c(O)cc(=O)[nH]c3c2C#N)c(OC)c1,36.2*,2.6,12.6,23.0,8.8,-1.6,13.7
CN(C(=O)CC1C(=O)NCCN1Cc1ccc(F)c(F)c1)C1CCOCC1 (centres undefined),58.6*,-18.8,-1.2,2.8,2.0,-4.8,2.2
Cc1ccc2c(c1)N(C(=O)c1ccco1)C(C)(C)c1ssc(=S)c1-2,4.6,9.6,1.9,3.1,3.2,17.5,.
